From PubChem BioAssay (NCI) come the findings set out here.

Values joined by “and” are separate entries in the source; they are usually repeats but may differ in a detail not shown here. Equal entries are not always repeated. The panel holds about 83,000 compounds, 20% with a hit somewhere; the sample as a whole holds those more often.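 Treatment: one concentration, 48 hours, 96-well format. Scoring: percent growth, with anything below 10 considered active.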 Active and inactive are the calls of the source.

The subject of the assay is MDA-MB-468 breast. Briefly: NCI-60 one-dose screen, 48 h (100 = growth as untreated, 0 = no growth, -100 = all killed). Conditions: 10 µM unless noted.
Regarding `CC(=O)OC[C@]12CC[C@@H](C(=O)CBr)[C@@H]1[C@H]1CC[C@@H]3[C@@]4(C)CC[C@H](OC(C)=O)C(C)(C)[C@@H]4CC[C@@]3(C)[C@]1(C)CC2`, the growth is 108% (inactive).

Turning to `O=c1c2cccc(Cl)c2sc2c(NCCCNCCO)nc3ccccc3c12`, the growth was -19.5% (active).

As to `CN(C)CN1CCN(c2ccc3nc(-c4ccc5nc(-c6ccc(C(F)(F)F)cc6)[nH]c5c4)[nH]c3c2)CC1`, the growth was 13.7% (inactive).

In the case of `CCOC(=O)c1ccc2c(c1)ncn2-c1ccc(NC(=O)Nc2cccc(C)c2)cc1`, the growth is 116% (inactive).

For `COc1ccc(-c2nc(-c3ccccc3)c(-c3ccccc3)[nH]2)cc1OC1CCCCC1`, the growth is 73.1% (inactive).

Take `Cc1ccc([N+](=O)[O-])cc1NC(=O)Nc1cccc(F)c1`: the growth was 26.9% (inactive).

Regarding `Cc1cc([N+](=O)[O-])c(C)cc1C(=O)O`, the growth is 109% (inactive).

On to `Nc1ccc(C(=O)/C=C/c2ccccc2)cc1`, for which the growth was 87.4% (inactive).

In the case of `O=c1ccn(C2CC(O)C(O)C(CO)O2)c(=O)[nH]1` (stereo not given), the growth is 149% (inactive).

For the molecule `COc1ccc(C(=O)/C=C/c2ccc(/C=C/c3cc(OC)c(OC)c(OC)c3)cc2)cc1`, the growth is 51.9% (inactive).

`CCNC(=O)Oc1ccc(/C(=C(\C)c2ccccc2)c2ccc(OCCN(CC)CC)cc2)cc1`: the growth was 79.3% (inactive).

As for `N=C(N)c1ccc(-c2ccc(-c3ccc(Cl)c(Cl)c3)o2)cc1`, the growth was -70.3% (active).

Take `COc1cccc2c(=O)c3c(sc12)c(NCCCN)nc1ccccc13`: the growth is -8% (active).

On to `CCCCOc1ccc(/C=N/Nc2cc(C)nc3ccc(Cl)cc23)cc1`, for which the growth was -65.9% (active).

In the case of `CCOc1cccc(/C(N)=N/C(N)=N/c2nc3ccccc3s2)c1`, the growth is 85.6% (inactive).

Regarding `CCS/C(Nc1ccccc1)=C(\C#N)C(=O)Nc1ccc(OC)cc1`, the growth is -2.63% (active).

On to `CNC(=O)c1cc(Oc2cccc3nc(Nc4ccc(F)c(Cl)c4)ccc23)ccn1`, for which the growth was 6.51% (active).

Take `CN(C)C(=O)c1ccccc1-n1cnc2ccccc2c1=O`: the growth was 100% (inactive).

In the case of `COC(=O)[C@@H](NC(=O)NC(=O)NC(=O)CI)C(C)C`, the growth is 71.6% (inactive).

For the molecule `CN1CCN(c2ccc(NC(=O)c3cncnc3Nc3ccc4c(ccn4Cc4cccc(F)c4)c3)cc2)CC1`, the growth was 44.9% (inactive).

As for `CC(=O)Nc1ccc(OC(C)=O)cc1`, the growth is 5.17% (active) and 92.5% (inactive).

Turning to `O=S(=O)(Nc1ccc(OC(F)F)cc1)c1ccc(-c2cnc(C3CC3)o2)cc1`, the growth is -9.07% (active).

On to `NS(=O)(=O)c1ccc(N2N=C(c3cccs3)CC2c2ccccc2O)cc1` (stereo not given), for which the growth is 21.1% (inactive).

In the case of `CCCCCCCCCCCCCCCCC(=O)O`, the growth was 102% (inactive).

Turning to `CC[C@@H](C[C@H](CCO)c1ccccc1)c1cc2ccccc2o1`, the growth is 107% (inactive).

As for `COc1ccc(C2SC(C)C(=O)N2CCc2cccs2)cc1OC` (stereo not given), the growth was 48.1% (inactive).

As for `CCCCN(CCC)CCCCCCCCCCN1CCCc2ccccc21`, the growth is 65.6% (inactive).

In the case of `CCCCCCNC(=O)Oc1ccc(/C(=C(\C)c2ccc(OC)cc2)c2ccc(OCCN(C)C)cc2)cc1`, the growth is 95.4% (inactive).

As for `COC(=O)Nc1nc2ccc(C3(c4ccc(F)cc4)OCCO3)cc2[nH]1`, the growth is 23.3% (inactive).

`N/C(=N\C(N)=N\c1nc2ccccc2s1)c1ccc2ccccc2c1`: the growth is 109% (inactive).

Take `Cc1c(O)c(=O)ccn1C1CCC(CC2CCC(n3ccc(=O)c(O)c3C)CC2)CC1` (stereo not given): the growth is 0.337% (active).

For `CC1(C)CC[C@]2(C(=O)O)CC[C@]3(C)C(=CC[C@@H]4[C@@]5(C)C[C@@H](Cc6cn([C@@H]7O[C@H](CO)[C@@H](O)[C@H](O)[C@H]7O)nn6)[C@H](O)C(C)(C)[C@@H]5CC[C@]43C)[C@@H]2C1`, the growth is 87% (inactive).

For `O=C1c2ccccc2C(=O)c2c(O)c(Cl)cc(O)c21`, the growth was -15.7% (active).

With `c1ccc(OCCC[P+](c2ccccc2)(c2ccccc2)c2ccccc2)cc1`, the growth is -7.95% (active).

Consider `COc1ccc(NC(=O)c2ccc(Nc3ncnc4[nH]c(C)c(C)c34)cc2)cc1`, for which the growth was 119% (inactive).

`N#Cc1nc(-c2ccccc2)oc1N1CCC(CO)C1` (stereo not given): the growth is 92.5% (inactive).

For `COc1ccc(Nc2cnc3cc(NS(=O)(=O)c4ccc(C)cc4)ccc3n2)cc1`, the growth is 46.1% (inactive).

In the case of `Nc1c(C(=O)Nc2ccccc2)sc2nc3c(cc12)CN(CCc1ccccc1)CC3`, the growth was 107% (inactive).

As to `O=c1c2ccccc2sc2c(N3CCCC3)nc3ccccc3c12`, the growth was 98.6% (inactive).

For `N#C/C(=C\c1ccc([N+](=O)[O-])s1)c1nc2cc(Br)ccc2s1`, the growth was 32.4% (inactive).
